We go through 65 compounds from ChEMBL document CHEMBL4513216, “Probing the Open Global Health Chemical Diversity Library for Multistage-Active Starting Points for Next-Generation Antimalarials” (ACS Infect Dis, 2020).

Hit rate of the full screen: of about 69,000 compounds, about 8,600 (12%) showed an effect of 50% or more. The entries come from a sample that favours strong results as a whole.

The test system of this assay is Plasmodium berghei. The experiment in a line: Screen against P. berghei liver stage (PbLuc), transformed with Luciferase, at 10uM. Particulars: tested at 10 uM. It counts as functional, HepG2.
`C[C@H](NC(=O)Cc1csc(-c2cccc(Cl)c2)n1)C(=O)O`: the INHIBITION is recorded as 35%.

For the compound `Cc1ccnc(C(NC(=O)c2ccc(O)nc2C)C2CC2)n1` (stereo not given), the INHIBITION was 2.65%.

As for `CC(C)(NC(=O)Cc1ccccc1F)C(=O)O`, the INHIBITION was -16%. For `NC(=O)c1cc(C2CCCN(C(=O)CCc3ccsc3)C2)n[nH]1` (stereo not given) the value was 56.6%; for `c1cncc(CN2CCn3cc(CN4CCCCC4)nc3C2)c1`, 35.8%. For `Cc1cc(C)c(CNC(=O)NC2CCOCC2)c(=O)[nH]1` the value was 27.7%. With `Cc1nc2c(C)cccc2cc1C(=O)N1CCC2(CCN(C)CC2)C1`, the INHIBITION is on record as -17.7%. For `OCCn1nccc1C1CCN(CCOc2ccc(Cl)cc2)CC1`, the INHIBITION was found to be 38.8%.

`CCN1CC2(CCC1=O)CCN(C(=O)C(O)c1cccc(Cl)c1)CC2` (stereo not given): the INHIBITION amounted to 71.1%. Turning to `O=C(NCCc1nccs1)c1n[nH]c2c1CCC2`, the INHIBITION came out at -147%. For `CCc1ccc(Cn2nccc2NC(=O)C2CCS(=O)(=O)C2)cc1` (stereo not given) the value was 11.8%; for `Cc1cc(NC(C)Cc2cccs2)n2nccc2n1` (stereo not given), 42.1%; for `N#CCC(=O)NCc1nnc2n1CCN(Cc1cccs1)C2`, 0.164%. Next, `Cc1nonc1C1CCCN1C(=O)c1cn2ccsc2n1` (stereo not given): -16.6%; `OCC1CCC2(CC1)CN(Cc1ccccc1F)Cc1ccccc1O2` (stereo not given): 53.5%; `Fc1ccc(CN2CCCC2Cn2cncn2)c2ncccc12` (stereo not given): 79.2%.

With `CCC(CC)NC(=O)c1cccnc1N1CCCC1c1ccccn1` (stereo not given), the INHIBITION was found to be 25.3%. Next, `O=C(Nc1cccc(N2CCOCC2)c1)N[C@H](CO)c1ccccc1`: 51.8%. For `CC(c1ccc(F)cc1F)N1CCN(CCC(=O)NC(N)=O)CC1` (stereo not given) the value was -8%. Next, `Cc1cc(N2CCCC2c2nnc3n2CCCCC3)nc(N)n1` (stereo not given): 63.6%; `CC(Cc1cn(CCc2n[nH]c(=O)[nH]2)nn1)c1ccccc1` (stereo not given): 18.5%.

On to `CCc1n[nH]c(C2CN(C(=O)c3ccnc(C4CC4)n3)CCO2)n1` (stereo not given), for which the INHIBITION is 31.3%.

Consider `CS(=O)(=O)N1CCN(C(=O)c2cc(-c3cccs3)cs2)CC1`, for which the INHIBITION is recorded as 33.3%. As to `CC(C)Cc1noc(CN2CCN(c3nccs3)CC2)n1`, the INHIBITION worked out at -22.6%. For `O=C1COC2(CCN(c3ccccn3)CC2)CN1`, the INHIBITION is given as -23.3%. `O=C(N1CCCO1)[C@@]12CCO[C@@H]1CCN(Cc1cccnc1)C2`: the INHIBITION is listed as 17.4%.

Consider `COc1ccc(CNC(=O)Cc2csc(C(C)=O)c2)cc1`, for which the INHIBITION came to 33%. Consider `Cc1cnn(CC2CCCCN2C(=O)Cc2ccc(C#N)cc2)c1` (stereo not given), for which the INHIBITION is 2.97%. For `Cc1nc(C2CCCCN2C(=O)c2ccccc2)ncc1C(=O)N(C)C` (stereo not given) the value was 28.4%; for `CCN(Cc1noc(CC(C)C)n1)Cc1ncccc1C(=O)O`, 35.9%; for `O=C(CCn1cncn1)NCC(c1ccco1)N1CCCCC1` (stereo not given), 3.73%.

Turning to `Cc1cnc(CN(Cc2ccccc2)CC(O)c2cccs2)cn1` (stereo not given), the INHIBITION is -34.7%.

On to `O=C(NC[C@H]1OC[C@@H]2CN(Cc3ccco3)CC[C@@H]21)c1cccnc1`, for which the INHIBITION is given as 8.03%.

`CC(=O)N1CCCN(c2nccc(-c3cn(C)nc3C)n2)CC1`: the INHIBITION is recorded as 4.2%.

Regarding `CCNC(=O)c1sccc1N(C)S(=O)(=O)c1ccc(Cl)cc1`, the INHIBITION is 26.7%. Regarding `Fc1cccc(CN2CCC[C@@H](Cn3nnc(-c4ccccn4)n3)C2)c1`, the INHIBITION came to 40.1%. Next, `CC(c1nc(C2CC2)no1)N(C)Cc1ccc2c(c1)OCCO2` (stereo not given): 12.3%; `O=C(NCc1cccs1)c1[nH]nc2c1CS(=O)(=O)CC2`: -22.3%.

As to `CC(CO)NC(=O)c1ccc(NCc2ccccc2)cc1` (stereo not given), the INHIBITION is 19.8%. For `NC(=O)CN1CC[C@@]2(O)CCCC[C@H]2[C@@H]1c1ccc2c(c1)OCO2` the value was 17.6%; for `CCC[C@H]1CN(c2cncc(C(=O)N3CCCCC3)n2)C[C@@H]1N(C)C`, -12.2%; for `CN1C(Cn2cccn2)C[C@@H]2CN(Cc3nccs3)CC[C@@H]21` (stereo not given in full), 20.4%.

With `O=C1COC2(CCN(c3ccccn3)CC2)CN1Cc1ccccn1`, the INHIBITION was determined as 16.6%.

Turning to `CN(C)CC(C)(C)Cn1cnc(-c2ccccc2)c1-c1ccncc1`, the INHIBITION is recorded as -18.1%. `CC1CCC(n2cc3nc(N)[nH]cc-3c2=O)CC1` (stereo not given): the INHIBITION was -8.9%. Consider `CNCc1cn(C2CCN(CCC(C)c3ccccc3)CC2)nn1` (stereo not given), for which the INHIBITION is on record as 3.06%.

For `Cn1ccc(C(=O)N2CCN(c3cc(C#N)ccn3)CC2)cc1=O`, the INHIBITION is 59.4%. For `CCOCCC(=O)N1CCN(CC(C)O)CC1` (stereo not given) the value was 29.4%; for `O=S(=O)(N1CCCCCC1)N1CCCN(CC2CCCO2)CC1` (stereo not given), 9.57%. For `O[C@@H]1CN(Cc2cccnc2)C[C@H]1Oc1ccccc1` the value was 26.8%. For `Cn1ncc(NC(=O)Cn2ccc(-c3cccc(F)c3)n2)n1` the value was 7.39%; for `CCN(c1cc(C)cc(C)c1)S(=O)(=O)c1cc(C(=O)O)cs1`, 42.9%; for `Cc1noc(C2CCCN(C(=O)c3ccc(Br)o3)C2)n1` (stereo not given), 60.5%. For the compound `COc1ccc(C)cc1CN(Cc1ncc(C)o1)C1CCN(C)C1` (stereo not given), the INHIBITION was determined as 23.7%.

Regarding `COCCN1CCCC2(CCN(c3nccnc3N(C)C)C2)C1=O` (stereo not given), the INHIBITION is reported as -52.2%.

In the case of `CC(C)n1c(=O)c2sccc2n(CC(=O)Nc2ccccc2)c1=O`, the INHIBITION is given as 52.4%.

As to `O=C(NCCN1CCOCC1)c1ccnn1-c1ccc2ccccn12`, the INHIBITION is recorded as 94%.

For `COc1ncccc1CNC(=O)NC1CCCOc2ccccc21` (stereo not given), the INHIBITION is listed as 10%. Next, `Cc1nn2cnnc2c(C)c1CCC(=O)Nc1nnc(C(C)C)s1`: -23.5%; `Cc1cc(C)cc(C(=O)NCc2ncnn2C)c1`: 57.2%; `C=Cc1ccc(CN2C(=O)C3(CCNCC3)Nc3ccccc32)cc1`: 87.8%. `CC(NC(=O)CNc1cc2c(cc1Cl)NC(=O)CO2)c1ccco1` (stereo not given): the INHIBITION was 17.1%.

For the compound `CCc1nnc(CN(C)c2nccc(N3CCCC(O)C3)n2)o1` (stereo not given), the INHIBITION was determined as 42.1%. Next, `c1cncc(CN2CCn3cc(Cn4cccn4)nc3C2)c1`: 31.7%; `CNC(=O)CC1CC2(CCN(CC3CC3)CC2)Oc2ccccc21` (stereo not given): 44.5%.
